Screening data deposited in PubChem by National Center for Advancing Translational Sciences (NCATS).
Most compounds without a hit are left out; they make up all but 19% or so of the library.
HT1080 IDH1KD tx = toxicity to HT-1080 IDH1 knockdown cells (counter line). HT-1080 IDH1 knockdown viability, ATP luminescence, 48 h. Potency, µM (top dose mostly 46.1 µM), hits mostly cytotoxic. AID 686971. 360,000 compounds, 2% hits
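IDH1KD HT-1080 cells, 750/well, RPMI + 5% FBS; compound pinned after 2 h settling; 48 h, 37 °C; CellTiter-Glo luminescence; % activity normalised to DMSO and no-cell wells; curves fitted, classed by r2 and efficacy.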
DT40 TDP1 no CPT = qHTS for Inhibitors of human tyrosyl-DNA phosphodiesterase 1 (TDP1): qHTS in cells in absence of CPT; DT40 Tdp1-/- hTDP1 cells, no CPT, ATP luminescence, 48 h; Potency, µM (highest dose often 46.2 µM), actives largely listed as inhibitors; 420,000 compounds, 15% hits; further: nearly all actives have a fitted effect of over 55% in size
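Growth of hTDP1-complemented DT40 Tdp1-knockout cells is measured by ATP luminescence after at least 48 hr compound exposure at 37 °C, with DMSO substituting for the 20 nM CPT used in the parallel screen.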
KB-3-1 cytotox = KB-3-1 parental cell cytotoxicity; KB-3-1 viability, CellTiter-Glo ATP luminescence, 72 h; Potency, µM (titrated, usually from 46.1 µM), most hits filed as cytotoxic; 400,000 compounds, 1.4% hits; further: nearly all actives have a fitted effect of over 60% in size
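Parental KB-3-1 viability, qHTS format: 72 h compound exposure, 37 °C; CellTiter-Glo; media-only wells and DMSO plates as controls; concentration-effect fits on corrected data.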
DT40 TDP1 CPT = DT40-hTDP1 cell growth loss with CPT; chicken DT40 Tdp1-/-;hTDP1 cells + 20 nM CPT, ATP luminescence, 48 h; 420,000 compounds, 12% hits; Potency, µM (highest dose often 46.2 µM), usual class: inhibitors; further: nearly all actives have a fitted effect of over 55% in size
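Chicken DT40 Tdp1-/- cells complemented with human TDP1, 400 cells/well, exposed to compounds plus 20 nM camptothecin for at least 48 h at 37 C; viability read as ATP content by CellTiter-Glo luminescence.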
HT1080NT lethal = kills 2HG-producing HT-1080-NT fibrosarcoma cells | HT-1080-NT fibrosarcoma viability, CellTiter-Glo ATP luminescence, 48 h | Potency, µM (titrated, usually from 46.1 µM), usual class: cytotoxic | 360,000 compounds, 1.6% hits;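 further: NT is the 2HG producing partner of a matched IDH1 knockdown line; nearly all actives have a fitted effect of over 55% in size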
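Luminescent CellTiter-Glo readout after 48 hours of compound exposure at 37 degrees C defined viability of HT-1080-NT cells. Activity was normalized to DMSO wells and cell-free media wells; concentration-response curves were fitted and assigned curve classes.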
KB-V1 MDR tox = KB-V1 MDR subline cytotoxicity; KB-V1 MDR cells viability, CellTiter-Glo, 72 h; Potency, µM (doses to about 46.1 µM), most hits filed as cytotoxic; 400,000 compounds, 3.4% hits; AID 1347076; further: nearly all actives have a fitted effect of over 60% in size
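Drug-selected KB-V1 cells, grown in DMEM lacking phenol red with 10% FBS, receive compound titrations; after three days at 37 degrees C, surviving cell ATP is quantified by CellTiter-Glo luminescence and responses normalized and curve-fitted.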
Numbers stand for hits; n = inactive; u = inconclusive; x = no result shown; ! = a repeat was not active. The call rests on the fitted dose curve; in most records, active means well fitted curve in the direction sought with a large enough effect; inconclusive means small, poorly fitted or top-dose-only effect, or another doubt; inactive means no such curve, though single readings can be large; an effect the other way counts as inactive or inconclusive.

SMILES | HT1080 IDH1KD tx | DT40 TDP1 no CPT | KB-3-1 cytotox | DT40 TDP1 CPT | HT1080NT lethal | KB-V1 MDR tox
COc1cc(SC)ccc1C(=O)N1CCN(c2ccccc2OC)CC1 | 8.2µM | 4.61µM | 6.51µM | 20.6µM | 9.2µM | 16.4µM
CCS(=O)(=O)c1nc(S(=O)(=O)c2ccc(C)cc2)c(NCc2ccccc2Cl)s1 | x | 10µM | n | 16µM | x | n
CCN1/C(=C/C(C)=O)Sc2ccc(OC)cc21 | n | 13µM | n | 7.1µM! | n | u
CCN(C(=O)c1cc(S(=O)(=O)N2CCCCC2)c[nH]1)c1ccc(OC)cc1 | n | 23.1µM | n | 9.2µM | n | n
Cc1cc(NC(=O)CCC(=O)N(c2ccc(F)cc2)C(C(=O)NC2CCCC2)c2ccncc2)no1 (centres undefined) | n | n | n | n | n | n
Cc1ccc(OCC(=O)c2cc(C)n(C)c2C)c([N+](=O)[O-])n1 | n | n | n | n | n | n
Nc1nc(COC(=O)C2CCN(C(=O)c3ccc(Cl)cc3)CC2)nc(Nc2ccccc2)n1 | n | n | n | n | n | n
CN1CC[C@@]2(CCCN(S(=O)(=O)c3ccccc3)C2)C1 | x | n | x | n | x | x
COC(=O)CCCC[C@@H]1O[C@H](CCc2ccccc2)Cc2[nH]c(=S)[nH]c(=O)c21 | n | u | n | n | n | n
CC(=O)OC1CC[C@]2(C)C(=CCC3C4CCC(C(C)CCCC(C)C)[C@]4(C)CCC32)C1 (some centres undefined) | x | n | x | n | x | x
COc1ccc(NC(=S)NC(=O)c2cncc(Br)c2)cc1 | n | u | n | n | n | n
COc1ccc2c(COC(=O)c3cccc(S(=O)(=O)NCC(C)C)c3)cc(=O)oc2c1 | n | u | n | u | n | n
CCOc1ccc(CN(C(=O)c2oc3ccccc3c2C)C2CCS(=O)(=O)C2)cc1 (centres undefined) | u | n | n | n | n | 9.2µM
N#C/C(=C/C=C/c1ccccc1)C(=O)Nc1ccccc1 | u | u | n | n | n | 16.4µM
CC1CCN(S(=O)(=O)c2cn(CC(=O)N3CCN(c4cccc(C(F)(F)F)c4)CC3)cn2)CC1 | n | u | n | 14.6µM | n | n
COc1ccc(CC(=O)NCC(c2ccc(N(C)C)cc2)N2CCOCC2)cc1 (centres undefined) | x | u | n | u | x | n
Cc1ccc(NC(=O)CCCn2c(=O)c3cccn3c3cccnc32)c(Cl)c1 | x | n | x | n | x | x
Cn1c(=O)c2cc(S(=O)(=O)NCCC(=O)NCCc3ccc(Cl)cc3)ccc2n(C)c1=O | n | n | n | n | n | n
CC(C)Cn1c(N)c(C(=O)CSc2nnc(C3CC3)n2C2CC2)c(=O)n(C)c1=O | n | n | n | n | n | n
Cc1ccc(/C=C(/NC(=O)c2ccccc2)C(=O)NC(Cc2c[nH]c3ccccc23)C(=O)O)cc1 (centres undefined) | n | n | n | n | n | n
Cc1ccc(Cc2c(-c3ccco3)nc3c(C)cc(Br)cn23)cc1 | 14.6µM | 6.51µM | u | 3.66µM | 25.9µM | u
O=C(NCc1ccc(F)cc1)c1ccc(CS(=O)(=O)c2ccc(Br)cc2)o1 | n | 10µM | n | u | n | 13µM
CCOC(=O)c1c(NC(=O)CSc2nc3ccccc3s2)sc(C)c1C | n | u | n | 16.4µM | n | 13µM
COc1ccc(-c2c3c(nc4sc(C(=O)Nc5ccccc5F)c(N)c24)CC(C)(C)CC3=O)cc1 | x | u | n | u | x | n
CCOC(=O)c1c(-c2ccccc2)oc2ccc(N(C(C)=O)S(=O)(=O)c3ccc(CC)cc3)cc12 | x | 5.8µM | u | 16.4µM | x | u
SMILES | HT1080 IDH1KD tx | DT40 TDP1 no CPT | KB-3-1 cytotox | DT40 TDP1 CPT | HT1080NT lethal | KB-V1 MDR tox
O=c1c2c3c(sc2nc2n1CCC2)CCCC3 | n | n | u | n | n | n
COC(=O)c1ccc(CN(c2ccc(C)cc2)S(=O)(=O)c2ccc3c(c2)OCCO3)o1 | n | 16µM | n | 12µM | n | n
CC(=O)c1ccc(S(=O)(=O)N2CCN(C(=O)c3cccc(S(=O)(=O)N4CC(C)OC(C)C4)c3)CC2)cc1 (centres undefined) | n | n | n | n | n | u
Cc1c(NC(=O)c2ccc(-c3ccc(F)cc3)o2)cccc1-c1nc2ncccc2o1 | x | 9.2µM | n | 4.6µM | x | n
COCCCN1C(=O)C(CC(=O)NC2CCCCC2)CC(C(=O)N2CCOCC2)=C1C (centres undefined) | n | n | n | n | n | n
Cc1ccc2[nH]c(C(=O)N3CCN(c4cccc(Cl)c4)CC3)cc2c1 | n | n | n | n | n | n
COC(=O)c1cc(C)nc2c1c(=O)nc(SCc1ccccc1Cl)n2C1CC1 | x | n | n | n | x | n
O=C(Nc1cccc(Cl)c1)c1cc(F)cc2c1OCOC2 | n | n | n | n | n | n
Cc1sc(NC(=O)CCl)c(C(=O)c2ccccc2)c1C | u | 9.2µM | u | 18µM | u | n
CCc1cc(=O)oc2c(C)c(OCC(=O)N3CCCc4ccccc43)ccc12 | u | u | n | 18µM | n | u
O=C(O)CCNC(=O)OCC1c2ccccc2-c2ccccc21 | n | u | n | 8.2µM | n | n
O=C(/C=C/c1ccccc1Cl)N(Cc1ccccc1)C1CCS(=O)(=O)C1 (centres undefined) | n | u | n | u | n | n
Cc1ccc(C)c(N2CCN(C(c3ccc(F)cc3)c3nnc(-c4ccccc4)o3)CC2)c1 (centres undefined) | x | 14.6µM | x | u | x | x
Cc1cccc(N2CCN(C(c3ccccc3)c3nnc(-c4ccccc4Cl)o3)CC2)c1C (centres undefined) | x | u | n | 20.6µM | x | n
COc1ccc(/C=C/C(=O)OCC(=O)NCc2ccco2)cc1OC | n | u | n | n | n | u
Cc1ccc(/C=N/NC(=O)Cc2ccc(Cl)cc2)s1 | n | n | n | n | n | n
O=C(NCc1ccccc1)c1cc(C2CCCN(S(=O)(=O)c3ccccc3)C2)on1 (centres undefined) | n | u | n | u | n | n
Cc1ccnc(NC(=O)c2cccc(NS(=O)(=O)c3ccccc3C)c2)c1 | n | n | n | n | n | n
O=C(COc1ccccc1[N+](=O)[O-])N1CCC(c2nc3ccccc3o2)CC1 | x | 18.4µM | x | u | x | x
Cc1cccc(NC(=O)CSc2ncc(-c3ccc(Br)cc3)[nH]2)c1 | x | u | n | 23µM | x | n
O=c1[nH]c(=O)n(Cc2ccco2)c2c1C(C(F)(F)F)(C(F)(F)F)N=C(C1CCCCC1)N2 | n | n | n | u | n | n
